Measurements published in the supplement of paper PMC4022240.
± gives the standard deviation.

B1: Unmod H2B variant V H P D T G I S S K A M G (peptide)
chain: VHPDTGISSKAMG
B2: Unmod H2B variant K V L K Q V H P D T G I S (peptide)
chain: KVLKQVHPDTGIS
B3: Unmod H2B variant P E P V K S A P V P K K G (peptide)
chain: PEPVKSAPVPKKG
B4: Unmod H2B variant P E V S S K G A T I S K K (peptide)
chain: PEVSSKGATISKK
B5: Unmod H2B variant P E L A K S A P A P K K G (peptide)
chain: PELAKSAPAPKKG
B6: Unmod H2B variant K T Q K K E G K K R K R T (peptide)
chain: KTQKKEGKKRKRT
B7: Unmod H2B variant K A Q K K D G K K R K R S (peptide)
chain: KAQKKDGKKRKRS
B8: Unmod H2B variant A P K K G S K K A I T K A (peptide)
chain: APKKGSKKAITKA
B9: Unmod H2B variant P K K G S K K A V T K A Q (peptide)
chain: PKKGSKKAVTKAQ
B10: Unmod H2B variant D G K K R K R S R K E S Y (peptide)
chain: DGKKRKRSRKESY
B11: Unmod H2B variant K R S R K E S Y S I Y V Y (peptide)
chain: KRSRKESYSIYVY
B12: Unmod H2B variant I S K K G F K K A V V K T (peptide)
chain: ISKKGFKKAVVKT
B13: Unmod H2B variant P E P S K S A P A P K K G (peptide)
chain: PEPSKSAPAPKKG
B14: Unmod H2B variant K R T R K E S Y S I Y I Y (peptide)
chain: KRTRKESYSIYIY
B15: Unmod H2B variant P D P A K S A P A P K K G (peptide)
chain: PDPAKSAPAPKKG
B16: Unmod H2B variant A P K K G S K K A V T K A (peptide)
chain: APKKGSKKAVTKA
B17: Unmod H2B variant P E P T K S A P A P K K G (peptide)
chain: PEPTKSAPAPKKG
B18: Unmod H2B variant E G K K R K R T R K E S Y (peptide)
chain: EGKKRKRTRKESY
B19: Unmod H2B variant V P K K G S K K A I N K A (peptide)
chain: VPKKGSKKAINKA
B20: Unmod H2B variant P E P A K S A P A P K K G (peptide)
chain: PEPAKSAPAPKKG

Target: T1, HaloTag-ATRX ADD domain (163-292)
T1 chain: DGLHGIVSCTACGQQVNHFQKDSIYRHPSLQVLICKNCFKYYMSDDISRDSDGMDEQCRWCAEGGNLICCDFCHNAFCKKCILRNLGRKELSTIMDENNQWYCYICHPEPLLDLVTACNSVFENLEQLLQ
Assay: peptide microarray binding signal (635 nm), min-max normalized on array (fraction of array maximum); higher = stronger binding
Conditions: peptide region: Unmod H2B variant; binder concentration: 50 nM
Outline: (§1)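 Within each library, mean intensities of triplicate spots were min-max scaled to give the binding signal. The spots were histone 13-mer peptide–cellulose conjugates on nitrocellulose with a Cy3 tracer, blocked overnight at 4°C. They were then probed for 1 h at 4°C using biotin-labelled HaloTag reader fusions (10 nM to 1 μM) with streptavidin-Alexa Fluor 647 or rabbit histone antibodies (1:10,000 to 1:2,000) with anti-rabbit Alexa 647, and scanned at 635 nm for signal and 532 nm for misprints on an Axon GenePix 4000B.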

| Binder | peptide microarray binding signal |
| --- | --- |
| B1 | 0.009373 ± 4.6e-05 |
| B2 | 0.00552 ± 0.00019 |
| B3 | 0.007868 ± 4.2e-05 |
| B4 | 0.0052 ± 0.00018 |
| B5 | 0.00618 ± 0.00062 |
| B6 | 0.0089 ± 0.00018 |
| B7 | 0.0176 ± 0.012 |
| B8 | 0.00592 ± 0.00021 |
| B9 | 0.00561 ± 0.00027 |
| B10 | 0.00834 ± 0.00013 |
| B11 | 0.00561 ± 0.00019 |
| B12 | 0.00683 ± 0.00024 |
| B13 | 0.00618 ± 0.00016 |
| B14 | 0.015 ± 0.0008 |
| B15 | 0.0068 ± 0.00035 |
| B16 | 0.00705 ± 0.00011 |
| B17 | 0.006019 ± 5.5e-05 |
| B18 | 0.00661 ± 0.00023 |
| B19 | 0.00639 ± 0.00069 |
| B20 | 0.00404 ± 8.4e-05 |

Same assay, conditions: peptide region: Unmod H2B variant; binder concentration: 500 nM

| Binder | peptide microarray binding signal |
| --- | --- |
| B1 | 0.0173 ± 0.0018 |
| B2 | 0.00971 ± 0.0005 |
| B3 | 0.0166 ± 0.00043 |
| B4 | 0.00605 ± 0.00026 |
| B5 | 0.0121 ± 0.001 |
| B6 | 0.0148 ± 0.0025 |
| B7 | 0.00876 ± 0.00031 |
| B8 | 0.00971 ± 0.00064 |
| B9 | 0.008048 ± 4.3e-05 |
| B10 | 0.00714 ± 0.00021 |
| B11 | 0.0029 ± 0.00042 |
| B12 | 0.0118 ± 0.00025 |
| B13 | 0.0115 ± 0.0012 |
| B14 | 0.0228 ± 0.0011 |
| B15 | 0.00538 ± 0.00012 |
| B16 | 0.00729 ± 0.00014 |
| B17 | 0.0126 ± 0.00066 |
| B18 | 0.0101 ± 0.00031 |
| B19 | 0.0081 ± 0.00015 |
| B20 | 0.00971 ± 0.00016 |

The binders below were run against HaloTag-ING2 PHD (mouse Ing2 200-280) in the same assay as above. Conditions: peptide region: Unmod H2B variant; binder concentration: 10 nM.
Outline: as §1

| Binder | peptide microarray binding signal |
| --- | --- |
| B1 | 0.0154 ± 0.0017 |
| B2 | 0.00531 ± 0.00011 |
| B3 | 0.00889 ± 0.00055 |
| B4 | 0.003103 ± 3e-05 |
| B5 | 0.0037 ± 8.6e-05 |
| B6 | 0.003163 ± 1.7e-05 |
| B7 | 0.00275 |
| B8 | 0.00239 ± 4.7e-05 |
| B9 | 0.00275 ± 0.00016 |
| B10 | 0.00221 ± 3.8e-05 |
| B11 | 0.00179 ± 4.2e-05 |
| B12 | 0.00227 ± 7.3e-05 |
| B13 | 0.00406 ± 0.00015 |
| B14 | 0.00716 ± 0.00018 |
| B15 | 0.00358 ± 0.00019 |
| B16 | 0.00185 ± 1.9e-05 |
| B17 | 0.0173 ± 0.011 |
| B18 | 0.00251 ± 0.00012 |
| B19 | 0.00263 ± 3.9e-05 |
| B20 | 0.00346 ± 6.5e-05 |

Same assay, conditions: peptide region: Unmod H2B variant; binder concentration: 100 nM

| Binder | peptide microarray binding signal |
| --- | --- |
| B1 | 0.0346 ± 0.0034 |
| B2 | 0.0101 ± 0.00011 |
| B3 | 0.0274 ± 0.0037 |
| B4 | 0.00468 ± 0.00025 |
| B5 | 0.0085 ± 0.0029 |
| B6 | 0.00857 ± 0.0013 |
| B7 | 0.00461 ± 0.00031 |
| B8 | 0.00248 ± 6.3e-05 |
| B9 | 0.00354 ± 0.00011 |
| B10 | 0.00454 ± 0.00011 |
| B11 | 0.000496 ± 9.7e-06 |
| B12 | 0.00602 ± 0.00021 |
| B13 | 0.0137 ± 0.0011 |
| B14 | 0.0159 ± 0.0033 |
| B15 | 0.004039 ± 3.4e-05 |
| B16 | 0.00446 ± 0.00013 |
| B17 | 0.0103 ± 0.0017 |
| B18 | 0.00326 ± 0.0001 |
| B19 | 0.0056 ± 0.00078 |
| B20 | 0.00369 ± 5.6e-05 |

The binders below were run against anti-H3K4me3 antibody ab8580 in the same assay as above. Conditions: peptide region: Unmod H2B variant; binder concentration: 1:2,000 dilution.
Outline: as §1

| Binder | peptide microarray binding signal |
| --- | --- |
| B1 | 0.00563 ± 0.0004 |
| B2 | 0.000755 ± 1.8e-05 |
| B3 | 0.00279 ± 0.00019 |
| B4 | 0.00051 ± 1.5e-05 |
| B5 | 0.0013 ± 0.00034 |
| B6 | 0.00068 ± 1.9e-05 |
| B7 | 0.000415 ± 4.2e-06 |
| B8 | 0.000264 ± 2.8e-06 |
| B9 | 0.000378 ± 7.7e-06 |
| B10 | 0.000623 ± 2e-05 |
| B11 | 0.00051 ± 7.5e-05 |
| B12 | 0.00051 ± 8.6e-06 |
| B13 | 0.000963 ± 6.3e-05 |
| B14 | 0.000529 ± 1.4e-05 |
| B15 | 0.000868 ± 7.8e-05 |
| B16 | 0.000529 ± 1.4e-05 |
| B17 | 0.001 ± 0.0001 |
| B18 | 0.000378 ± 3.9e-06 |
| B19 | 0.000529 ± 4.2e-05 |
| B20 | 0.000359 ± 3.7e-06 |

Same assay, conditions: peptide region: Unmod H2B variant; binder concentration: 1:10,000 dilution

| Binder | peptide microarray binding signal |
| --- | --- |
| B1 | 0.00964 ± 0.0005 |
| B2 | 0.001655 ± 1.6e-05 |
| B3 | 0.00251 ± 0.00026 |
| B4 | 0.000742 ± 1.3e-05 |
| B5 | 0.0028 ± 0.00029 |
| B6 | 0.0012 ± 1.2e-05 |
| B7 | 0.00103 ± 2.1e-05 |
| B8 | 0.00114 ± 3e-05 |
| B9 | 0.000628 ± 6.7e-06 |
| B10 | 0.000628 ± 6.7e-06 |
| B11 | 0.000685 ± 1.5e-05 |
| B12 | 0.000685 ± 7.2e-06 |
| B13 | 0.00126 ± 9.4e-05 |
| B14 | 0.0016 ± 5.3e-05 |
| B15 | 0.00097 ± 9.9e-06 |
| B16 | 0.000571 ± 1.1e-05 |
| B17 | 0.00205 ± 0.00015 |
| B18 | 0.000913 ± 1.6e-05 |
| B19 | 0.000856 ± 8.9e-06 |
| B20 | 0.00097 ± 2e-05 |

The binders below were run against anti-H3K9me3 antibody ab8898 in the same assay as above. Conditions: peptide region: Unmod H2B variant; binder concentration: 1:2,000 dilution.
Outline: as §1

| Binder | peptide microarray binding signal |
| --- | --- |
| B1 | 0.00272 ± 6.5e-05 |
| B2 | 0.000483 ± 2.8e-05 |
| B3 | 0.000997 ± 6.3e-05 |
| B4 | 0.000362 ± 1.3e-05 |
| B5 | 0.000951 ± 7.1e-05 |
| B6 | 0.000287 ± 5.9e-06 |
| B7 | 0.000227 |
| B8 | 0.000302 ± 3.1e-06 |
| B9 | 0.000196 ± 2.1e-06 |
| B10 | 0.000151 ± 1.6e-06 |
| B11 | 0.000227 ± 4.1e-06 |
| B12 | 0.000257 ± 2.7e-06 |
| B13 | 0.000453 ± 7.5e-06 |
| B14 | 0.000468 ± 1.2e-05 |
| B15 | 0.000453 |
| B16 | 0.000211 ± 2.2e-06 |
| B17 | 0.000649 ± 1.2e-05 |
| B18 | 0.000302 ± 1.5e-05 |
| B19 | 0.000196 ± 2.1e-06 |
| B20 | 0.000408 |

Same assay, conditions: peptide region: Unmod H2B variant; binder concentration: 1:10,000 dilution

| Binder | peptide microarray binding signal |
| --- | --- |
| B1 | 0.00283 ± 4.9e-05 |
| B2 | 0.00346 ± 0.0011 |
| B3 | 0.00144 ± 5.1e-05 |
| B4 | 0.000634 |
| B5 | 0.00133 ± 8.2e-05 |
| B6 | 0.000865 ± 9e-06 |
| B7 | 0.000692 ± 7.3e-06 |
| B8 | 0.000634 ± 1.2e-05 |
| B9 | 0.000577 ± 6.2e-06 |
| B10 | 0.000461 |
| B11 | 0.000634 ± 1.2e-05 |
| B12 | 0.000461 |
| B13 | 0.000923 ± 9.6e-06 |
| B14 | 0.0011 ± 1.1e-05 |
| B15 | 0.00075 ± 7.9e-06 |
| B16 | 0.000461 |
| B17 | 0.00115 ± 2e-05 |
| B18 | 0.000404 ± 4.4e-06 |
| B19 | 0.000461 ± 8.7e-06 |
| B20 | 0.000346 ± 3.8e-06 |
